# Casp6 inh: caspase-6 (human) enzyme inhibition. inhibition, % at 12.5 µM. purified caspase-6, Z-VEID-R110 cleavage fluorescence. 350,000 tested, 0.53% active;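 active = mean inhibition across replicates at least about 35%, with every replicate also reaching that limit, limit read from the data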
# Target sequence (P55212 24-179 limits assumed): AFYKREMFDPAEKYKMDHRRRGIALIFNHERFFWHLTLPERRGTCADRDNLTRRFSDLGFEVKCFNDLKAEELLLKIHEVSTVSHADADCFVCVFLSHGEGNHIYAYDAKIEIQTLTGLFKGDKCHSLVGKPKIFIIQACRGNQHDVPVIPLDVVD
# Target sequence (P55212 194-293 limits assumed): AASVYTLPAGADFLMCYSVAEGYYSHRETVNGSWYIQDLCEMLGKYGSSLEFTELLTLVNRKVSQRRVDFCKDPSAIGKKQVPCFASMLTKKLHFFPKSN
# NSD2 HMT inh: inhibitors of human histone methyltransferase NSD2; O96028; 310,000 tested, 0.54% active; AID 743445; inhibition, % at 12.5 µM; NSD2 peptide methylation, AlphaScreen, 120 min; in the data active = inhibition above about 50%
# CDK5 p35 inh: CDK5/p35 (human) kinase inhibition. Recombinant CDK5/p35, ADP-Glo luminescence, 60 min. inhibition, % at 10 µM. 330,000 tested, 0.01% active. AID 488839;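 active = highest replicate inhibition of at least 50% and at least 75% of replicates reaching 50%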
# SUMO Mot1 rescue: SUMOylation pathway inhibition by Mot1-301 growth rescue; S. cerevisiae Mot1-301 growth rescue, ATP luminescence, 38.5C; percent above DMSO median, 100 means doubled; growth rescue, % at 18.8 µM; 320,000 tested, 1% active; AID 2716;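 active = every valid replicate shows activation above 250% relative to neutral control wells; inactive = the rest, any valid replicate at or below 250%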
# N-glyco inh: blocks N-linked glycosylation in D54 reporter cells. D54 ERlucT glycosylation luciferase reporter, 24 h; percent of 100 nM tunicamycin response. reporter increase, % at 12.5 µM. 360,000 tested, 0.23% active. AID 588692;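 active = mean luciferase reporter signal, scaled so untreated is 0 and the glycosylation-blocking control 100, at or above a set limit in every replicate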;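 also: luciferase carries N-glycosylation sites so blocking glycosylation raises the light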
# ALR H2O2 inh: inhibitors of human sulfhydryl oxidase ALR. purified ALR, DTT oxidation, H2O2 HRP-luminol luminescence. inhibition, % (test concentration not listed). 290,000 tested, 3.8% active. AID 485317;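 active = mean replicate inhibition above about 79%, with every replicate also reaching it, limit read from the data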
# Target sequence (P55789 whole entry, looked up): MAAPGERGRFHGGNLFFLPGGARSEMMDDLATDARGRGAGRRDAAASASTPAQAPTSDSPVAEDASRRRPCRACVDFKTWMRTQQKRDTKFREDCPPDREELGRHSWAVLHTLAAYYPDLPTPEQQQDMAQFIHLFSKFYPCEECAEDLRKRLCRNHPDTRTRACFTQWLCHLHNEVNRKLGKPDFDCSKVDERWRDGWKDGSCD
# Mot1 SUMO dose: inhibits SUMO pathway, affecting Mot1-301 yeast growth; shares compounds with SUMO Mot1 rescue; S. cerevisiae Mot1-301 galactose growth, ATP luminescence, 24 h; -100 = growth of slx-deleted rescue strain; growth activity, percent, % at 42 µM; 2,300 tested, under 10 active; AID 493004;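 active = Signal drops as the depositor expects, and the fitted half-maximal dose is no more than ten times the top valid tested dose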;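 also: more negative values mean stronger growth rescue toward the control strain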
# A number is an active result; . = inactive; / = no result given; + = active, no number. Shown are actives, neighbours in structure and some others; about 3.9% of the full set was active somewhere.
SMILES,Casp6 inh,NSD2 HMT inh,CDK5 p35 inh,SUMO Mot1 rescue,N-glyco inh,ALR H2O2 inh,Mot1 SUMO dose
CN(C)CCCNC(=O)C[C@@H]1CC[C@H]2[C@H](COc3ccc(NC(=O)c4ccc5c(c4)OCO5)cc3C(=O)N2C)O1,.,/,/,/,/,/,/
C[C@@H]1CN([C@@H](C)CO)C(=O)c2cccc(NS(=O)(=O)c3cccs3)c2O[C@@H]1CN(C)Cc1ccc2c(c1)OCO2,.,/,/,/,/,/,/
Cc1cc(=O)n(-c2ccc(C(=O)O)cc2)[nH]1,.,.,.,.,.,.,/
COc1ccc(C(=O)O)cc1S(=O)(=O)NCCN(C)C,.,.,.,824,.,/,.
CCOC(=O)N1CCN(C(=O)c2ccc(OC)c(OC)c2)CC1,/,.,.,+,.,.,.
C[C@@H]1CCCCO[C@@H](CN(C)S(=O)(=O)c2ccc(Cl)cc2)[C@H](C)CN([C@H](C)CO)C(=O)c2cc(NC(=O)CCCN(C)C)ccc2O1,.,/,/,/,/,/,/
CC(=O)N(C)C[C@H]1Oc2ncc(C#Cc3ccc(F)cc3)cc2C(=O)N([C@@H](C)CO)C[C@H]1C,.,/,/,/,/,/,/
CC1(C)CC(=O)C(C(=O)c2ccccc2)C(=O)C1Cl (configuration not stated),.,.,.,536.1,.,.,.
CO[C@H]1CN(C)C(=O)c2cc(NC(=O)NC3CCCCC3)ccc2OC[C@@H](C)N(CCc2ccccc2)C[C@@H]1C,.,/,/,/,/,/,/
Cc1nc(N2CCN(c3ccccn3)CC2)c2c(C)c(C(=O)N3CCN(c4ccccc4F)CC3)sc2n1,.,.,.,427,.,.,.
CCOc1ccc(-c2nc3n(c(=O)c2C#N)CCS3)cc1,.,.,.,439,.,.,.
CCCNC(=O)C[C@@H]1C[C@@H]2c3cc(NC(=O)C4CCOCC4)ccc3O[C@@H]2[C@H](CO)O1,.,/,/,/,/,/,/
Cc1nnc(NS(=O)(=O)c2ccc(N)cc2)s1,.,/,.,.,.,/,/
CCCN1C(=O)c2[nH]nc(-c3cc(Cl)c(C)cc3O)c2C1c1ccc(O)c(OC)c1 (configuration not stated),.,/,.,571,.,.,.
CCN1CCCC1CN(Cc1cc2ccc(C)cc2[nH]c1=O)C(=S)Nc1ccccc1C(=O)OC (configuration not stated),.,.,.,+,.,.,.
O=S(=O)(Cc1ccccc1)NCc1ccccn1,.,.,.,610.5,.,.,.
O=S(=O)(Nc1cccc2cn[nH]c12)c1ccc(F)cc1,/,.,.,790.1,.,.,.
COc1ccc(-n2c(C)cc(C(=O)CN3C(=O)NC4(CCCc5sccc54)C3=O)c2C)cc1 (configuration not stated),/,.,.,+,.,.,.
CC(C)C(=O)Nc1ccc(NC(=S)NC(=O)c2ccccc2F)cc1,.,.,.,494.6,.,.,.
CCOc1nc2c(c(C)nn2-c2ccccc2)c(C)c1CCC(=O)NCCN1CCOCC1,/,.,/,/,/,/,/
Cc1noc(C)c1S(=O)(=O)N(C)C[C@H]1OCCCC[C@@H](C)Oc2ccc(NS(C)(=O)=O)cc2C(=O)N([C@@H](C)CO)C[C@@H]1C,.,/,/,/,/,/,/
CC1(C)CC(=O)C(C=Nc2ccc(O)c(N=CC3=C(O)CC(C)(C)CC3=O)c2)=C(O)C1,.,.,.,480.2,.,.,.
CS(=O)(=O)N(CC(=O)N1CCN(c2ccccc2F)CC1)C1CCCCC1,.,.,.,680,.,.,.
Cc1ccc(CNC(=O)CCNS(=O)(=O)c2cccs2)cc1,.,.,.,+,.,.,.
Cc1nc(-c2ccc(Cl)cc2)sc1C1(C)CC(c2c(Cl)cccc2Cl)=NO1 (configuration not stated),.,/,.,421,.,/,.
SMILES,Casp6 inh,NSD2 HMT inh,CDK5 p35 inh,SUMO Mot1 rescue,N-glyco inh,ALR H2O2 inh,Mot1 SUMO dose
O=C(c1ccc(Br)cc1)N1CCN(c2ncccn2)CC1,.,.,.,.,.,.,/
Cc1cc(=O)cc(C)n1-c1ccc(Cl)cc1,.,.,.,.,.,.,/
COc1ccc(C2CC(=O)c3c(O)cc(O)cc3O2)cc1O (configuration not stated),.,/,.,/,.,/,/
S=C(Nc1ccccc1Cl)N1CCOCC1,/,.,.,651,.,.,.
COc1cc2c(cc1OC)C(c1ccccc1C)CC(=O)N2 (configuration not stated),.,.,.,732.1,.,.,.
CCc1ccc(NC(=S)N(Cc2cccc(Br)c2)CC2CCC(C(=O)O)CC2)cc1 (configuration not stated),/,.,.,591.5,.,/,.
CC(=O)N(C)C[C@H]1Oc2cc(-c3cccc(F)c3)ccc2S(=O)(=O)N([C@H](C)CO)C[C@H]1C,.,/,/,/,/,/,/
CCS(=O)(=O)CCSc1nc2ccccc2o1,.,.,.,.,.,.,/
C[C@H]1CN([C@@H](C)CO)C(=O)c2cc(C3=CCCCC3)cnc2O[C@@H]1CN(C)C(=O)Cc1cccnc1,.,/,/,/,/,/,/
COc1ccc(NC(=O)CSc2nnc(-c3ccccn3)n2-c2ccccc2)cc1OC,/,.,.,475,.,.,.
O=C(C[C@H]1CC[C@H]2[C@@H](COC[C@H](O)CN2C(=O)Nc2ccc(Cl)c(Cl)c2)O1)NC1CCC1,.,/,/,/,/,/,/
Cc1ccc(NC(=O)c2sc3nc(C)nc(N4CCN(c5ccccn5)CC4)c3c2C)c(C)c1,.,/,.,.,.,/,/
CC(=O)Nc1ccccc1Sc1ccccc1,.,.,.,.,.,.,/
Cc1ccc(NC(=O)C(CC(C)C)NC(=O)C2CCC(C)CC2)nc1 (configuration not stated),/,.,.,634,.,.,.
CCOC(=O)NNC(=O)CCn1c2c(c3ccccc31)CCCC2,.,.,.,960.0,.,.,.
C[C@H](CO)N1C[C@H](C)[C@@H](CN(C)S(=O)(=O)c2ccc(F)cc2)Oc2ccc(N(C)C)cc2CC1=O,.,/,/,/,/,/,/
Cc1nn(C)c(C)c1/C=N/NC(=O)C(C)(C)Oc1ccc(Cl)cc1,.,.,.,591.3,.,.,.
O=C(COC(=O)CSc1ccc([N+](=O)[O-])cc1)NC1CCCCCCC1,.,.,.,460.5,.,.,.
O=C(Nc1ccccc1Cl)c1c(F)c(F)c(F)c(F)c1F,/,.,.,.,.,/,/
CCC1SC2=NC(C)=C(C(=O)OC)C(c3ccc(C(=O)OC)cc3)N2C1=O (configuration not stated),/,.,.,.,.,.,/
O=C(C[C@H]1CC[C@@H]2[C@H](COC[C@@H](O)CN2C(=O)c2ccccn2)O1)NC1CCC1,.,/,/,/,/,/,/

# High-throughput results: PubChem BioAssay, Broad Institute
